# Laboratory results taken from ChEMBL document CHEMBL3988442, “University of Dundee, Small-Polar-MMV Screening Library” (2021).
# Out of some 48,000 compounds screened, about 13,000 (27%) showed an effect of 50% or more. This is one part of the list.
# Test system: Wolbachia pipientis
# Experiment: Anti-Wolbachia Cell-Based Screen
# Assay type: functional
# Design: scale not given: in the data most compounds retested in dose-response had high values
# Conditions: 5 µM
row,Structure (SMILES),Percent Effect [%]
1,Cc1cc(CN(C)C(=O)NC(C)Cc2ccc(O)cc2)no1 (centres undefined),12.34
2,COCCN1CCC(NCc2c(C)nn(C)c2N(C)C)CC1,-18.36
3,CN(Cc1ccco1)C(=O)CN1CCCCC1Cn1cccn1 (centres undefined),4.659
4,O=C(NC1CC1)[C@@]12CCO[C@@H]1CCN(Cc1ccc3c(c1)OCO3)C2.O=C(O)C(F)(F)F,117
5,Cc1cncc(C2CCCN(CC3CCC3)C2)n1 (centres undefined),105.7
6,O=C(CSc1ccccc1)N1C[C@H]2CC[C@@H]1CN(Cc1ccncc1)C2,-7.761
7,O=C(O)C(F)(F)F.O=C(c1ccnnc1)N1C[C@H](Oc2ccccn2)[C@H]2OCCC[C@H]21,96.83
8,Cc1cnc(NC(=O)NCCOc2ncccc2Cl)s1,12.43
9,CCO[C@@H]1CO[C@@]2(CCCN(C(=O)COc3ccccc3OC)C2)C1,-3.938
10,O=C(O)c1c(Cl)ncn1-c1cccc2ccccc12,101.1
11,COc1ccc2c(c1)C(C(=O)N(C)CCn1ccnc1C)CC(=O)N2 (centres undefined),-6.574
12,CCO[C@@H]1CCN(C(=O)N(C)C)[C@@H]1Cc1cnn(C)c1,6.075
13,CO[C@H]1CC[C@H]2[C@H]1OCCN2Cc1ccc(F)cc1.O=C(O)C(F)(F)F,91.7
14,CC(C)[C@H]1COC(=O)N1CC(=O)N(C)CCCn1cccn1,-1.545
15,Cc1ccc(-c2n[nH]cc2CN(Cc2nccn2C)C(C)C)cc1C,-8.138
16,COCCN1CCC(CNc2cnc3ccccc3n2)CC1,-17.24
17,CN(C)C(=O)CCNC(=O)c1cnc(-c2ccccc2)nc1,-4.598
18,O=C(Nc1ccc(-c2csnn2)cc1)N1CCN2CCCCC2C1 (centres undefined),5.858
19,O=C(NCCNc1ncccn1)C1CCN(C(=O)N2CCCC2)CC1,88.68
20,CCOCCOc1ccccc1C(=O)N1CCCC(c2ncc[nH]2)C1 (centres undefined),-24.68
21,CO[C@@H]1CC[C@H]2[C@H]1OCCN2C(=O)c1nn(C)c2ccccc12,115.4
22,CC(C)c1nn(CC(=O)N2CCCC2)c(=O)c2c1cnn2C(C)(C)C,46.37
23,Cc1ccccc1OC1CN(Cc2c(C)nc3ccccn23)C1,-115.8
24,O=C(c1cn(-c2cc(N3CCSCC3)ncn2)cn1)N1CCOCC1,2.163
25,CCc1nc2ccccc2c(=O)n1CC1(O)CCNCC1.Cl,113.9
26,COc1ccc(OCc2noc(CN(C)C3CCS(=O)(=O)C3)n2)cc1 (centres undefined),-8.185

row,Structure (SMILES),Percent Effect [%]
1,Cc1nccn1CC1CCCN1S(=O)(=O)Cc1ccccc1F (centres undefined),-7.214
2,CCS(=O)(=O)CC(=O)NC(c1ccccc1)C1CCCC1 (centres undefined),90.5
3,CN1CC[C@H](c2ccccc2)[C@@H]2[C@H]1CCCCN2C(=O)c1cnccn1,-5.726
4,Cc1n[nH]c(C(=O)N2CCCC(C)CC2)c1Br (centres undefined),10.78
5,CC(=O)NCc1ccc(S(=O)(=O)NC(=O)c2ccc3c(c2)COC3)cc1,-5.848
6,COCCOCC(=O)Nc1ccc(C)cc1Br,93.08
7,CC(=O)N[C@@H]1CN(C(=O)c2cc(C)oc2C)C[C@H]1c1ccc(C)o1,-1.342
8,CN(C)C(=O)c1cc2c(nc1NCC1CC1)CCN(CC1CC1)CC2,87.77
9,CCN(CC)S(=O)(=O)N1C[C@@H](c2ccccc2)[C@H]2[C@H]1CCCCCN2C,163.4
10,Cc1noc(CCCC(=O)N(CCC(=O)O)Cc2ccc(F)c(F)c2)n1,101.8
11,O=C(O)C1c2nc[nH]c2CCN1Cc1ccccc1-c1ccccc1 (centres undefined),-6.694
12,Cc1noc(C)c1NC(=O)NC1CCN(C(=O)OC(C)(C)C)CC1,-1.211
13,COc1ccc(CC(C)(O)CNC(=O)Cc2ccc(F)cc2)cc1 (centres undefined),8.313
14,O=C(c1cccc2cccnc12)N1CCCN(c2cccnn2)CC1,11.56
15,O=C1CCCN1CCc1nc(-c2ccsc2)no1,3.312
16,COc1ccc(C)cc1CN1CCC(c2cc3ncccc3cn2)CC1.Cl,107
17,Cc1csc(S(=O)(=O)N2CCN(C)C3(CCC(=O)N(C)CC3)C2)c1 (centres undefined),-20.06
18,CN(C)S(=O)(=O)N1CC[C@]2(O)CCN(CCCc3cccnc3)C[C@@H]2C1,99.63
19,Cc1cc(CN(C)C(=O)CN2CC3(CCNCC3)OC2=O)no1,-10.43
20,CN(Cc1ccccc1F)C(=O)c1ccoc1,5.435
21,CCc1n[nH]c(C2CN(CCc3cccs3)CCO2)n1 (centres undefined),2.973
22,Cc1cnn(CC(C)NCc2csc(-c3ccsc3)n2)c1 (centres undefined),2.803
23,CN(C)CCn1c2c(ccc1=O)CCN(C(=O)c1ccoc1)CC2.O=C(O)C(F)(F)F,107.6
24,O=C([C@@H]1CCCO1)N1CCC(Cn2cc(-c3ccsc3)nn2)CC1,-13.58
25,Cl.O=C(Nc1ccccn1)c1cncc(C2CCNCC2)n1,82.75
26,CCn1cnnc1CNC(=O)N1CCN(c2nc(C)c(C)s2)CC1,1.256

row,Structure (SMILES),Percent Effect [%]
1,CC(=O)NCC(=O)N1Cc2nccn2CC(COc2cccnc2)C1.O=C(O)C(F)(F)F (centres undefined),111.9
2,CN1C(=O)CO[C@H](c2ccc(NC(=O)NC(C)(C)C)cc2)[C@H]1CO,-13.32
3,CSC1=Nc2c(cnn2-c2ccccc2)C2=NCCCN12,110.4
4,CC(C)n1c(C2CCCN(CCS(C)(=O)=O)C2)nc2ccccc21 (centres undefined),-3.684
5,c1coc(CN2CCc3ncnc(C4CCOC4)c3CC2)c1 (centres undefined),-7.93
6,CNC(=O)c1nc(CN2CCOC(C(F)(F)F)C2)no1 (centres undefined),-14.11
7,O=C(O)C(F)(F)F.O=C(O)C(F)(F)F.c1cnn(CCCO[C@@H]2CN(C3CCOCC3)[C@@H]3CCCO[C@@H]32)c1,99.23
8,C=C(C)COc1ccccc1CN1CCCC(C(=O)NCCCO)C1 (centres undefined),100.8
9,CCN(CC)C(=O)CN(C)Cc1nc2c(cnn2C)c(=O)[nH]1,2.851
10,O=C(NCCSC1CCCC1)c1ccc(F)cc1F,11.89
11,Cn1ccnc1C(=O)NCc1cc(=O)n2c(n1)CN(CC1CC1)CCC2,-4.321
12,O=C(c1ccc2c(c1)OCO2)N1CCC(Nc2cccnn2)CC1,90.41
13,COCCCNC(=O)Cc1nc(-c2ccncc2)n[nH]1,100.9
14,COCCOc1ccc(NCc2cccc3cn[nH]c23)cn1,-20.32
15,CC[C@@]1(O)CCN(C(=O)CCc2cnn(C)c2)C[C@H]1O,-7.505
16,CCCNC(=O)CNC(=O)CC1CCCc2cc(OC)ccc21 (centres undefined),-20.04
17,CCn1ccnc1CN1CCN(c2ccc3nnc(C)n3n2)CC1,-14.29
18,O=C(c1cccn1Cc1cccs1)N1CCSCC1,87.27
19,Cc1cc(C(=O)NCc2cccs2)c2c(C3CCCN3)noc2n1 (centres undefined),99.02
20,Cc1c(Cl)cccc1NC(=O)CCNc1ccc(C#N)cn1,0.2076
21,NC(=O)CN(Cc1cccc(Oc2ccccc2)c1)C(=O)C1CC1,0.4693
22,CN(CCCc1cnn(C)c1)Cc1cc2n(n1)CCCNC2,97.92
23,CN1CC(c2ccccc2)CC12CCN(C(=O)c1c(Cl)cnn1C)CC2 (centres undefined),11
24,CNC(=O)CS(=O)(=O)Cc1coc(-c2ccc(F)cc2)n1,-9.885
25,CC(=O)N1[C@@H](C(=O)NCC2CC2)C[C@@H]2CN(Cc3nccs3)C[C@@H]21.O=C(O)C(F)(F)F,88.62
26,O=C(O)C(F)(F)F.c1cc(CN2C[C@H](OCC3CCOCC3)[C@H]3COC[C@H]32)cs1,93.96

row,Structure (SMILES),Percent Effect [%]
1,NC(=O)N1CC[C@H]2CO[C@H](CNC(=O)c3ccnnc3)[C@H]2C1,-2.645
2,CC(C)(C)C(=O)N1CCCC1c1nc(O)cc(-c2ccccn2)n1 (centres undefined),-2.189
3,CCCC(=O)N1CCN(Cc2cc(-c3ccncc3)nn2C)CC1,103.8
4,COc1ncccc1CN1C[C@H](C(=O)N2CCCO2)[C@@H]2CCO[C@@H]2C1,0.1445
5,COc1cc(OC)cc(C(=O)NCCCNc2ncccn2)c1,15.23
6,COCCN1CCCC(c2ncc(C(=O)N3CCOCC3)c(C)n2)C1 (centres undefined),169
7,Cc1nc(C2CCNCC2)cc(N(C)CCc2cn[nH]c2)n1,-7.954
8,CC1CCCN(CCCNC(=O)c2cn(C)nc2-c2cccnc2)C1 (centres undefined),-7.015
9,Cc1cc(C)n(CC(=O)Nc2cc(-c3ccncc3)[nH]n2)n1,0.2765
10,CO[C@@H](C(=O)NC1CCOCC1)c1ccccc1,-10.4
11,CSc1cc2c(cc1NC(=O)NCCn1ccnc1)OCCO2,8.638
12,CN(Cc1ccc(Cl)s1)C(=O)NCCN1CCCCCC1=O,-12.97
13,COc1ccc2c(c1)C1(CCN(Cc3cnn(C)c3)CC1)N(C)CC2.O=C(O)C(F)(F)F,2.583
14,CSc1ccc(NC(=O)COCc2ccccc2)nc1,-20.64
15,O=C(NCCCC(=O)N1Cc2ccccc2C1)NCc1ccsc1,1.068
16,Cc1cc(CN(C)C(=O)c2ccnc(N(C)C)c2)no1,-7.552
17,CCn1c(SCC(N)=O)nnc1-c1csc2c1CCCC2,115.1
18,CN1CCC(CNC(=O)c2cccc(C(F)(F)F)c2)c2ccccc21 (centres undefined),-15.52
19,O=C(COc1ccccc1)N(Cc1ccncc1)C1CC1,-3.212
20,Cc1noc(Cl)c1CCC(=O)N1CCC(CC(N)=O)CC1,-2.795
21,CC(=O)N1CCC(N[C@@H]2CO[C@H](CNC(=O)c3cccs3)[C@H]2O)CC1,1.318
22,O=C(CN1CC(c2nc(Cc3ccccc3)no2)C1)NCC1CCCO1.O=C(O)C(=O)O (centres undefined),1.544
23,COC(=O)C1CCN(CC2(c3ccc(C)cn3)CCNCC2)CC1,-5.791
24,COc1ccnc(NC(=O)c2cnccn2)c1,0.1681
25,Cc1cnc(C(=O)N2Cc3ncn(C)c3C(COCC(C)C)C2)cn1.O=C(O)C(F)(F)F (centres undefined),101.6
26,CCOc1ccnc(N2CCN(C(=O)c3cccnc3O)CC2)n1,-0.2095
